The full data set covers some 8,800 targets. This sample favours those with a hit. About 0.5% of all pairs of compound and target were hits.
Tests used:
Test in all cases: log2 fold change, soluble protein after heating vs DMSO (PISA); higher = thermal stabilisation; K562 lysate, 10 uM; active = over 0.2 and 3.5 SD of the protein, either way, in both replicates (recomputed)
[1] = compound: NCC(=O)Nc1ccc(-n2nc(C(F)(F)F)cc2-c2ccc3c(ccc4ccccc43)c2)cc1
Summary of the method: (§1)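 K562 pellets were dounce-homogenised in PBS pH 7.4 containing 1 mM MgCl2, and the crude extract, at 1 mg/mL protein, was exposed to 10 μM compound for 30 min. Aliquots were heated for 3 min across 48°C-58°C, pooled, brought to 0.5% NP-40 at 4°C and spun at 21,000xg for 90 min, with the supernatant taken as soluble protein. TMTpro 16plex LC-MS/MS with equalised channel sums quantified that protein. Values are log-two fold changes in thermal stability relative to solvent controls, taken from duplicates.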

vorinostat = compound: O=C(CCCCCCC(=O)Nc1ccccc1)NO [vorinostat]
Summary of the method: as §1

silmitasertib = compound: O=C(O)c1ccc2c(c1)nc(Nc1cccc(Cl)c1)c1ccncc12 [silmitasertib]
Summary of the method: as §1

[2] = compound: O=C1NC(=O)C(c2cnc3ccccn23)=C1c1cn2c3c(cc(F)cc13)CN(C(=O)N1CCCCC1)CC2
Summary of the method: as §1

entospletinib = compound: c1cn2cc(-c3ccc4cn[nH]c4c3)nc(Nc3ccc(N4CCOCC4)cc3)c2n1 [entospletinib]
Summary of the method: as §1

Measured: log2 fold change

NAA38 isoform 2 (UniProt Q9BRA0)
Sequence of UniProt Q9BRA0 (Q9BRA0 whole entry, looked up): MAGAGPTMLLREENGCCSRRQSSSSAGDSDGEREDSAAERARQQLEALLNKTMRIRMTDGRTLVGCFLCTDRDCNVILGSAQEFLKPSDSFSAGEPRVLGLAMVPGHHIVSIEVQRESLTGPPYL
inactive: [1] -0.015 | vorinostat -0.088 | silmitasertib 0.009 | [2] 0.04 | entospletinib -0.035

NDUFS1 isoform 2 (UniProt P28331)
inactive: [1] -0.006 | vorinostat 0.118 | silmitasertib 0.032 | [2] -0.052 | entospletinib -0.014

MRPS12 (UniProt O15235)
active: vorinostat -0.35
inactive: [1] -0.005 | silmitasertib -0.011 | [2] -0.013 | entospletinib -0.046

NSL1 (UniProt Q96IY1)
active: vorinostat -0.528
inactive: [1] -0.012 | silmitasertib -0.022 | [2] -0.005 | entospletinib 0.03

PAFAH1B3 (UniProt Q15102)
inactive: [1] -0.013 | vorinostat -0.179 | silmitasertib 0.041 | [2] 0.003 | entospletinib -0.052

ORC2 (UniProt Q13416)
inactive: [1] 0 | silmitasertib 0.007 | [2] 0.049 | entospletinib 0.021
active: vorinostat -0.285

NPTN (UniProt Q9Y639)
inactive: [1] 0.067 | vorinostat 0.078 | silmitasertib -0.031 | [2] 0.04 | entospletinib 0.096

MSI2 (UniProt Q96DH6)
inactive: [1] 0.053 | vorinostat -0.046 | silmitasertib -0.021 | [2] -0.052 | entospletinib 0.033

NPLOC4 isoform 2 (UniProt Q8TAT6)
inactive: [1] 0 | vorinostat 0.028 | silmitasertib -0.016 | [2] 0.018 | entospletinib 0.031

NELFCD (UniProt Q8IXH7)
active: vorinostat -0.322
inactive: [1] 0.023 | silmitasertib 0.049 | [2] -0.005 | entospletinib 0.032

NUDT6 (UniProt P53370)
inactive: [1] 0.128 | vorinostat 0.038 | silmitasertib -0.096 | [2] 0.02 | entospletinib -0.225

NNMT (UniProt P40261)
inactive: [1] 0.014 | vorinostat -0.104 | silmitasertib 0.014 | [2] 0.03 | entospletinib -0.004

MYO10 (UniProt Q9HD67)
inactive: [1] 0.401 | vorinostat -0.038 | silmitasertib 0 | [2] 0.159

NIPSNAP3A (UniProt Q9UFN0)
inactive: [1] 0.03 | vorinostat 0.136 | silmitasertib -0.061 | [2] 0.017 | entospletinib -0.021

PARG (UniProt Q86W56)
active: vorinostat -0.363
inactive: [1] 0.006 | silmitasertib -0.035 | [2] 0.018 | entospletinib 0.006

NCKAP1L (UniProt P55160)
inactive: [1] 0.288 | silmitasertib -0.039 | [2] -0.001 | entospletinib 0.029
active: vorinostat -0.444

NCOR1 (UniProt O75376)
inactive: [1] 0.021 | silmitasertib -0.035 | [2] 0.014 | entospletinib -0.01
active: vorinostat -0.239

NUMBL (UniProt Q9Y6R0)
inactive: [1] 0.04 | vorinostat -0.237 | silmitasertib 0.201 | [2] 0.021 | entospletinib 0.102

MT-CYB (UniProt P00156)
inactive: [1] -0.064 | vorinostat 0.158 | silmitasertib 0.031 | [2] 0.118 | entospletinib 0.174

NSUN2 (UniProt Q08J23)
inactive: [1] 0.004 | silmitasertib 0.03 | [2] -0.007 | entospletinib 0.011
active: vorinostat -0.42

ORC3 isoform 2 (UniProt Q9UBD5)
Sequence of UniProt Q9UBD5 (Q9UBD5 whole entry, looked up): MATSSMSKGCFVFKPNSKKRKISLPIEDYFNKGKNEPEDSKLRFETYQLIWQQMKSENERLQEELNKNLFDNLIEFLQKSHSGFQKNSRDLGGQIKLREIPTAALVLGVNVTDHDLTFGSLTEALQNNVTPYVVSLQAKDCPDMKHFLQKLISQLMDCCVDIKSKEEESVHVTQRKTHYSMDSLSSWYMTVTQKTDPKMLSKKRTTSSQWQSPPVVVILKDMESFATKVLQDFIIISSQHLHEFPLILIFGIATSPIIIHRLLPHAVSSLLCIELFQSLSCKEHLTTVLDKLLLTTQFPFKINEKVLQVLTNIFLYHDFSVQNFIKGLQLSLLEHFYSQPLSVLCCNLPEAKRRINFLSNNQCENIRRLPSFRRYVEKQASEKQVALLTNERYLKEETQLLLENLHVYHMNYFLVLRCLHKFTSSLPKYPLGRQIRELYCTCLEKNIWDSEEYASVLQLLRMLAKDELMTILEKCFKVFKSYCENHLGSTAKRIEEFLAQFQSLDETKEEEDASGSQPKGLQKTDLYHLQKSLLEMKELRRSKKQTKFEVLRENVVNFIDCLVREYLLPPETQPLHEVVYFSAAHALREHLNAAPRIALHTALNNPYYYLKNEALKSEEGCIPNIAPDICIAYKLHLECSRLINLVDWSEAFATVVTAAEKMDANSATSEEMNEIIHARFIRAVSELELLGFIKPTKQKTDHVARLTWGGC
active: vorinostat -0.409
inactive: [1] -0.012 | silmitasertib 0.023 | [2] 0.052 | entospletinib 0.013

MRPL51 (UniProt Q4U2R6)
inactive: [1] -0.03 | vorinostat -0.067 | silmitasertib -0.054 | [2] 0.121 | entospletinib 0.003

MRPL58 (UniProt Q14197)
inactive: [1] 0.02 | vorinostat -0.053 | silmitasertib -0.008 | [2] 0.038 | entospletinib 0.041

MT-ATP8 (UniProt P03928)
Sequence of UniProt P03928 (P03928 whole entry, looked up): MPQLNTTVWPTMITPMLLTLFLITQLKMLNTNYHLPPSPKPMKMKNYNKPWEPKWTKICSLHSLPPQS
inactive: [1] 0.056 | vorinostat 0.155 | silmitasertib -0.026 | [2] 0.08 | entospletinib -0.009

MTOR (UniProt P42345)
inactive: [1] -0.035 | silmitasertib 0.146 | [2] -0.013 | entospletinib -0.024
active: vorinostat -0.305

NDUFA4 (UniProt O00483)
Sequence of UniProt O00483 (O00483 whole entry, looked up): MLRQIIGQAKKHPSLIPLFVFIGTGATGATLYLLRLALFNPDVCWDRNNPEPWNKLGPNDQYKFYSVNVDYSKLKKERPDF
inactive: [1] -0.041 | vorinostat -0.017 | silmitasertib -0.004 | [2] 0.01 | entospletinib -0.029

MYO9A isoform 4 (UniProt B2RTY4)
inactive: [1] -0.051 | vorinostat 0.084 | silmitasertib -0.019 | [2] -0.03

NMRAL1 (UniProt Q9HBL8)
inactive: [1] -0.023 | vorinostat -0.009 | silmitasertib 0.047 | [2] -0.04 | entospletinib 0.012

NNT (UniProt Q13423)
inactive: [1] 0.02 | vorinostat 0.023 | silmitasertib -0.001 | [2] -0.036 | entospletinib -0.01

NOSTRIN (UniProt Q8IVI9)
inactive: [1] -0.083 | silmitasertib 0.028 | [2] 0.019 | entospletinib 0.018
active: vorinostat -0.27

NDC1 (UniProt Q9BTX1)
inactive: [1] 0.013 | vorinostat -0.134 | silmitasertib -0.016 | [2] -0.012 | entospletinib -0.016

NFATC2IP (UniProt Q8NCF5)
Sequence of UniProt Q8NCF5 (Q8NCF5 whole entry, looked up): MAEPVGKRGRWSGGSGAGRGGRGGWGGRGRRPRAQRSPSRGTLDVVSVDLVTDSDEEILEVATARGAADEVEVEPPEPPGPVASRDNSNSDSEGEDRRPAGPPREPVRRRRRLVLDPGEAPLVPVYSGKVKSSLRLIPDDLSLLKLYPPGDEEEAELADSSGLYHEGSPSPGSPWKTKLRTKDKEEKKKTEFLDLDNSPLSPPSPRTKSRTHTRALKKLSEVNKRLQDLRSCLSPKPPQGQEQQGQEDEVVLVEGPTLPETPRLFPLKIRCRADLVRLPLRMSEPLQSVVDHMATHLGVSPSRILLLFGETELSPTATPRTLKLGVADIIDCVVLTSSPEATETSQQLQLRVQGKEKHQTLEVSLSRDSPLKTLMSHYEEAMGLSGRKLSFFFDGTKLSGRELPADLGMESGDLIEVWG
inactive: [1] 0.041 | vorinostat -0.069 | silmitasertib -0.039 | [2] -0.07 | entospletinib 0.041

NCAPG2 (UniProt Q86XI2)
inactive: [1] 0.002 | silmitasertib 0.015 | [2] -0.016 | entospletinib 0.009
active: vorinostat -0.598

PANK4 (UniProt Q9NVE7)
Sequence of UniProt Q9NVE7 (Q9NVE7 whole entry, looked up): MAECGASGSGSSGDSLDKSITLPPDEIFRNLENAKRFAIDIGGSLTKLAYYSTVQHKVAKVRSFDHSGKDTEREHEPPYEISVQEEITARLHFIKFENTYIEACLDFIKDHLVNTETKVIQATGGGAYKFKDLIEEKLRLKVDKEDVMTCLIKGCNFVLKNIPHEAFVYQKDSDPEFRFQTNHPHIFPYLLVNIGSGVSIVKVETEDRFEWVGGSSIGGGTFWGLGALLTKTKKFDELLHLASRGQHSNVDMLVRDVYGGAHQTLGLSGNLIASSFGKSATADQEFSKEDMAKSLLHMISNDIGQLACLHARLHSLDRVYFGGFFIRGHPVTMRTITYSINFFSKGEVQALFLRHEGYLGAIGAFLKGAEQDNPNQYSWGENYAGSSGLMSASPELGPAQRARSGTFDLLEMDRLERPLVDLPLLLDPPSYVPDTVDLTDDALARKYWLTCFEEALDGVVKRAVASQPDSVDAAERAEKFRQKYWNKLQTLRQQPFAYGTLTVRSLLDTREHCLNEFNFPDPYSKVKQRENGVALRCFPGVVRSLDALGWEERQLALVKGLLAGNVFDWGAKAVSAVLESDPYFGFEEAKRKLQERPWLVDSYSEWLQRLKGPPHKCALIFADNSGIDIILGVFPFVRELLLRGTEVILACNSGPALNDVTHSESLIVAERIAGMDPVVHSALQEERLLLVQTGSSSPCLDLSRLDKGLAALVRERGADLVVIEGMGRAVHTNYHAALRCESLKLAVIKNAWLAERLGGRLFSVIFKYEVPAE
active: vorinostat -0.423
inactive: [1] 0.012 | silmitasertib -0.03 | [2] 0.055 | entospletinib 0.035

OPA1 isoform 2 (UniProt O60313)
inactive: [1] 0.002 | vorinostat 0.014 | silmitasertib 0.027 | [2] 0.009 | entospletinib -0.004

NUP160 (UniProt Q12769)
active: vorinostat -0.291
inactive: [1] -0.036 | silmitasertib 0.082 | [2] 0.022 | entospletinib 0.009

NFAT5 isoform 5 (UniProt O94916)
inactive: [1] 0.033 | vorinostat -0.026 | silmitasertib 0.037 | [2] 0.016 | entospletinib -0.061

NGLY1 (UniProt Q96IV0)
Sequence of UniProt Q96IV0 (Q96IV0 whole entry, looked up): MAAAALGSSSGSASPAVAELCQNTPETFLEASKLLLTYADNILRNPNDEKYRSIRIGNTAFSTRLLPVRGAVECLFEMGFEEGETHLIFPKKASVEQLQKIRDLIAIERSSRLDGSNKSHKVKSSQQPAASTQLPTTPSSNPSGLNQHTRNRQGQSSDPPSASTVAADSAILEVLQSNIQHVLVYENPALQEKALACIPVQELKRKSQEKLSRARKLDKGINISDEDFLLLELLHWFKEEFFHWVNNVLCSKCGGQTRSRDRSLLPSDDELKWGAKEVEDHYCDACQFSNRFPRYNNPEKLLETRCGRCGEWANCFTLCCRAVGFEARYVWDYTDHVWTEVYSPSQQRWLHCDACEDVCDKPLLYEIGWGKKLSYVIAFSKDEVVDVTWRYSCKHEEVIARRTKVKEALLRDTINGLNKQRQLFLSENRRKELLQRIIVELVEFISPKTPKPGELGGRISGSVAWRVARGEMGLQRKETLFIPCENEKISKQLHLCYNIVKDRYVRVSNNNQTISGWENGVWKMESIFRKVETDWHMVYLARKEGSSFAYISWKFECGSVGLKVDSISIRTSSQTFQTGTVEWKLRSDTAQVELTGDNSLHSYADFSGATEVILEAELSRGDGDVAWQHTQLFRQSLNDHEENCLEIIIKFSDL
inactive: [1] -0.014 | silmitasertib 0.041 | [2] 0.018 | entospletinib 0.034
active: vorinostat -0.29

NFKBIB (UniProt Q15653)
Sequence of UniProt Q15653 (Q15653 whole entry, looked up): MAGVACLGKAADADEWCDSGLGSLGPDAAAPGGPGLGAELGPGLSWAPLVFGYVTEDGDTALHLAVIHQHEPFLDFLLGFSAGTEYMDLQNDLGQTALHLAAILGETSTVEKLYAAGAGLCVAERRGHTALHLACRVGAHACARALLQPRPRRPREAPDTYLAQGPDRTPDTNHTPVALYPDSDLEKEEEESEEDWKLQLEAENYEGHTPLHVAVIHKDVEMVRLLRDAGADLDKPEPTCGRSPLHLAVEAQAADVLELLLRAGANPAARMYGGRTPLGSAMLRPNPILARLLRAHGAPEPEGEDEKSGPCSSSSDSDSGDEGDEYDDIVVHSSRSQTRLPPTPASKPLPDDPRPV
inactive: [1] -0.052 | vorinostat -0.204 | silmitasertib 0.04 | [2] 0.024 | entospletinib 0

NFKBIE (UniProt O00221)
inactive: [1] -0.08 | vorinostat 0.005 | silmitasertib 0.114 | [2] -0.017 | entospletinib -0.036

NUP210 (UniProt Q8TEM1)
active: vorinostat 0.276
inactive: [1] -0.006 | silmitasertib 0.022 | [2] -0.013 | entospletinib -0.038

NARS2 (UniProt Q96I59)
active: vorinostat -0.344
inactive: [1] 0.063 | silmitasertib 0.05 | [2] -0.029 | entospletinib -0.079

MTCH2 (UniProt Q9Y6C9)
active: vorinostat -0.432
inactive: [1] -0.016 | silmitasertib -0.001 | [2] -0.075 | entospletinib 0.026

NFATC2 (UniProt Q13469)
active: vorinostat -0.411
inactive: [1] 0.02 | silmitasertib 0.021 | [2] 0.044 | entospletinib -0.062

OARD1 (UniProt Q9Y530)
Sequence of UniProt Q9Y530 (Q9Y530 whole entry, looked up): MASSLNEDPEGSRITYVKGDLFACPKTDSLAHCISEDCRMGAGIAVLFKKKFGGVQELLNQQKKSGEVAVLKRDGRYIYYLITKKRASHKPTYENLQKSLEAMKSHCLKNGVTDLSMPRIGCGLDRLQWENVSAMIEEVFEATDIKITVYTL
inactive: [1] -0.021 | silmitasertib 0.051 | [2] 0.02 | entospletinib 0.024
active: vorinostat -0.456

NARF (UniProt Q9UHQ1)
inactive: [1] -0.05 | silmitasertib -0.016 | [2] -0.008 | entospletinib -0.054
active: vorinostat -0.243

NEK9 (UniProt Q8TD19)
inactive: [1] -0.03 | silmitasertib 0.052 | [2] -0.013 | entospletinib 0.013
active: vorinostat -0.45

NCAPH2 (UniProt Q6IBW4)
Sequence of UniProt Q6IBW4 (Q6IBW4 whole entry, looked up): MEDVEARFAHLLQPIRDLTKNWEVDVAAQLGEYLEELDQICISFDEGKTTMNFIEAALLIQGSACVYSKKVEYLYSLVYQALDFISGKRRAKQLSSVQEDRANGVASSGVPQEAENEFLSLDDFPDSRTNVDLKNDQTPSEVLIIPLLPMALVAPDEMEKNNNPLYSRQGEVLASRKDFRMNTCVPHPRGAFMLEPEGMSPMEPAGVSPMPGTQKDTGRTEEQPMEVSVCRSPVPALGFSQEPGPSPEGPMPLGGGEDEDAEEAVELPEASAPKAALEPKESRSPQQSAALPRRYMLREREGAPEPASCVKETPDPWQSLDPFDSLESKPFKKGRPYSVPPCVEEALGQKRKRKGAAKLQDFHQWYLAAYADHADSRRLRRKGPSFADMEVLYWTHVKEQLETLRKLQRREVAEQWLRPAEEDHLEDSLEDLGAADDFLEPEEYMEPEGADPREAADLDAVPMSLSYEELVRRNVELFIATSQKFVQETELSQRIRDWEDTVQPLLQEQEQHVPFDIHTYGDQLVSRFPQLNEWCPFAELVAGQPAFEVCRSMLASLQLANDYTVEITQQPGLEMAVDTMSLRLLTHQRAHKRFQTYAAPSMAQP
inactive: [1] 0.052 | silmitasertib 0 | [2] 0.037 | entospletinib -0.008
active: vorinostat -0.277

OGFOD2 (UniProt Q6N063)
inactive: [1] 0.023 | vorinostat -0.075 | silmitasertib 0.038 | [2] 0.022 | entospletinib -0.001

NADK2 (UniProt Q4G0N4)
inactive: [1] -0.002 | vorinostat -0.106 | silmitasertib 0.044 | [2] 0.003 | entospletinib -0.001

PAK1 (UniProt Q13153)
Sequence of UniProt Q13153 (Q13153 whole entry, looked up): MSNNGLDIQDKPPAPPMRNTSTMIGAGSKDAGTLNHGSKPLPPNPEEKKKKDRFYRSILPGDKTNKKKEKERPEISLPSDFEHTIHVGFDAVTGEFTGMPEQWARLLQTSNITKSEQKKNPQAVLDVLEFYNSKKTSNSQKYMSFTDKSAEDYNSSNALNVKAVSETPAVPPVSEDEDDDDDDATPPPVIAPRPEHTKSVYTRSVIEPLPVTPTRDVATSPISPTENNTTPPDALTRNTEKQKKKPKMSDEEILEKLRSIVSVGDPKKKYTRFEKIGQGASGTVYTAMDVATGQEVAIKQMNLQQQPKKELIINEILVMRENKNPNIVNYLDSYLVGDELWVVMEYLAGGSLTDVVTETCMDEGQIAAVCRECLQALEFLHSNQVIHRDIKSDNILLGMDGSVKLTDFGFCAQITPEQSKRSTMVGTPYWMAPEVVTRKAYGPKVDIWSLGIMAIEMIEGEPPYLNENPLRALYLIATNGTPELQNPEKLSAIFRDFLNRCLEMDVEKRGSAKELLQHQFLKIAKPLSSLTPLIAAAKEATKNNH
inactive: [1] 0.008 | vorinostat 0.13 | silmitasertib -0.046 | [2] -0.001 | entospletinib 0.051

PBK (UniProt Q96KB5)
inactive: [1] -0.029 | silmitasertib 0.013 | [2] -0.021 | entospletinib 0.035
active: vorinostat -0.269

OLA1 (UniProt Q9NTK5)
Sequence of UniProt Q9NTK5 (Q9NTK5 whole entry, looked up): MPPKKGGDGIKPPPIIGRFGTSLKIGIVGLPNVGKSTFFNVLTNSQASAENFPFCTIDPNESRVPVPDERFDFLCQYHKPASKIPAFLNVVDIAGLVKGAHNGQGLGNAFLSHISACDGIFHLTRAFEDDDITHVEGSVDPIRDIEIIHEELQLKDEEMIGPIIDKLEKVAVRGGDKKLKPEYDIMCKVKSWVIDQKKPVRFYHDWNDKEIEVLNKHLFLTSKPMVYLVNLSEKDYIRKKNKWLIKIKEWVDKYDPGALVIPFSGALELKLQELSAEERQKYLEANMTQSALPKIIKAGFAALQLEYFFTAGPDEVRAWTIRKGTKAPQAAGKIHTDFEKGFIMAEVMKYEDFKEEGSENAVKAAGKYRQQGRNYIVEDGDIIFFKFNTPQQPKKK
active: vorinostat -0.31
inactive: [1] 0.03 | silmitasertib 0.041 | [2] 0.004 | entospletinib 0.043

MTMR6 (UniProt Q9Y217)
inactive: [1] -0.018 | silmitasertib 0.027 | [2] -0.027 | entospletinib 0.003
active: vorinostat -0.276

Reference: the supplement of paper PMC10849652
